Reference: PubChem BioAssay (EPA / NIEHS)
Activity calls are given as the source filed them. Rule for the calls: active = hit-call score of the fitted dose curve at least 0.9, where 1 is the maximum; inactive = score below 0.9.

Legend:
[1] = read-out: Interleukin-8 (IL8), CXCL8 (gene 3576); assay: BSK_CASM3C_IL8: BioMAP Diversity Plus: CASM3C Assay for Interleukin-8 (IL8) Biomarker Activity (AID 2283042); settings: primary human coronary artery smooth muscle cells; actives raise or lower the signal;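 note: IL-8 protein level quantified by ELISA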
[2] = read-out: Human Leukocyte Antigen - DR isotype (HLADR), HLA-DRA (gene 3122); assay: BSK_CASM3C_HLADR: BioMAP Diversity Plus: CASM3C Assay for Human Leukocyte Antigen - DR isotype (HLADR) Biomarker Activity (AID 2283043); settings: primary human coronary artery smooth muscle cells; actives raise or lower the signal;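 note: cell-surface HLA-DR protein level quantified by ELISA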
[3] = read-out: Macrophage colony-stimulating factor (MCSF), CSF1 (gene 1435); assay: BSK_CASM3C_MCSF: BioMAP Diversity Plus: CASM3C Assay for Macrophage colony-stimulating factor (MCSF) Biomarker Activity (AID 2283044); settings: primary human coronary artery smooth muscle cells; actives raise or lower the signal;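 note: M-CSF protein amount quantified by ELISA after 24 h exposure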
[4] = read-out: Low-density lipoprotein receptor (LDLR), LDLR (gene 3949); assay: BSK_CASM3C_LDLR: BioMAP Diversity Plus: CASM3C Assay for Low-density lipoprotein receptor (LDLR) Biomarker Activity (AID 2283045); settings: primary human coronary artery smooth muscle cells; actives raise or lower the signal;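 note: LDLR protein level on the cell surface quantified by ELISA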
[5] = read-out: Monocyte Chemoattractant Protein-1 (MCP1), CCL2 (gene 6347); assay: BSK_CASM3C_MCP1: BioMAP Diversity Plus: CASM3C Assay for Monocyte Chemoattractant Protein-1 (MCP1) Biomarker Activity (AID 2283046); settings: primary human coronary artery smooth muscle cells; actives raise or lower the signal;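 note: MCP-1 level quantified by ELISA 24 h after dosing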
[6] = BSK_CASM3C_Proliferation: Cell Proliferation Assessment in the BioMAP Diversity Plus: CASM3C Assay (AID 2283047); settings: primary human coronary artery smooth muscle cells;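 note: sulforhodamine B total protein stain as relative cell number at 560 nm; sub-confluent cells exposed 48 h before staining; fitted both ways against DMSO so gain or loss of cell number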
[7] = read-out: Monokine induced gamma interferon (MIG), CXCL9 (gene 4283); assay: BSK_CASM3C_MIG: BioMAP Diversity Plus: CASM3C Assay for Monokine induced gamma interferon (MIG) Biomarker Activity (AID 2283048); settings: primary human coronary artery smooth muscle cells; actives raise or lower the signal;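 note: MIG protein level measured by ELISA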
[8] = read-out: serum amyloid A (SAA), SAA1 (gene 6288); assay: BSK_CASM3C_SAA: BioMAP Diversity Plus: CASM3C Assay for serum amyloid A (SAA) Biomarker Activity (AID 2283049); settings: primary human coronary artery smooth muscle cells; actives raise or lower the signal;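 note: SAA protein level quantified by ELISA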
[9] = BSK_CASM3C_SRB: Viability Assessment in the BioMAP Diversity Plus: CASM3C Assay (AID 2283050); settings: primary human coronary artery smooth muscle cells;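 note: total protein by SRB staining as cytotoxicity measure in parallel cultures; cells exposed to compound for 24 h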
[10] = read-out: Thrombomodulin, THBD (gene 7056); assay: BSK_CASM3C_Thrombomodulin: BioMAP Diversity Plus: CASM3C Assay for Thrombomodulin Biomarker Activity (AID 2283051); settings: primary human coronary artery smooth muscle cells; actives raise or lower the signal;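 note: thrombomodulin protein level measured by ELISA 24 h after dosing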

Measured: AC50

Cc1cc(NC(=O)C(=O)O)cc(C)c1Oc1ccc(O)c2c1CCC2
inactive: all assays above

NS(=O)(=O)c1cc2c(cc1Cl)NCNS2(=O)=O
inactive: all assays above

COCCOC[C@H](CC1(C(=O)NC2CCC(C(=O)O)CC2)CCCC1)C(=O)Oc1ccc2c(c1)CCC2 (stereo partly specified)
inactive: all assays above

Cc1cccc([N+](=O)[O-])c1C
inactive: all assays above

O=C(N[C@@H](Cc1ccccc1)[C@@H](O)C(=O)N1C[C@@H](O)[C@@H](O)C1)c1cc2cc(Cl)ccc2[nH]1
inactive: all assays above

CC(=O)OC/C=C(\C)CCC=C(C)C
inactive: all assays above

CC(CO)OC(C)CO (stereo unspecified) (tested in a mixture with another compound)
inactive: all assays above

Cc1ccc(Cl)cc1
inactive: all assays above

COc1ccc(C)cc1N
inactive: all assays above

Cc1ccc(N(C)C)cc1
inactive: all assays above

COc1cc(C=O)ccc1O
inactive: all assays above

C[C@]12C=CC(=O)C=C1CC[C@@H]1[C@@H]2C(=O)C[C@@]2(C)[C@H]1CC[C@]2(O)C(=O)CO
active: [1] 0.184 µM | [3] 0.243 µM | [5] 0.242 µM | [8] 0.699 µM
not listed: [9]
inactive: all other assays above

O=c1c(O)c(-c2ccc(O)c(O)c2)oc2cc(O)cc(O)c12
inactive: [8] | [10]
active: [1] 11.6 µM | [3] 6.34 µM | [4] 4.11 µM | [5] 9.09 µM | [6] 9.64 µM | [7] 20 µM | [9] 14.2 µM

CCOC(=O)C(C)(C)Oc1ccc(Cl)cc1
inactive: all assays above

CCOC(=O)CCC(=O)OCC
inactive: all assays above

Nc1ccc2c(c1)C(=O)c1ccccc1C2=O
active: [6] 14.3 µM
not listed: [5]
inactive: all other assays above

Cc1ccc(C(C)C)c(O)c1
not listed: [8]
inactive: all other assays above

NCCO
active: [10] 0.937 µM
inactive: all other assays above

Cc1ccc2ncccc2c1
inactive: all assays above

CCCCOC(=O)CCCCCCCCC(=O)OCCCC
inactive: all assays above

CCCCCCCCCCCCCCCC
inactive: all assays above

Cc1c(C(=O)O)c(O)cc2c1C(=O)c1c(O)c([C@@H]3O[C@H](CO)[C@@H](O)[C@H](O)[C@H]3O)c(O)c(O)c1C2=O
inactive: all assays above
